Compound activity as filed in PubChem BioAssay.
Shown are actives, neighbours in structure and some others; about 0.97% of the full set was active somewhere.
NOD2-RIPK2 inh = NOD2-RIPK2 binding disruptors in cells, primary screen, fluorescence, CHO cells, BLA complementation. inhibition, % at 4.98 µM. 360,000 tested, 0.38% active. Receptor-interacting serine/threonine-protein kinase 2 (Homo sapiens), O43353. CCF4 ratio; in the data active means inhibition above about 21%;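 further: 0% = vehicle only and 100% = reference blocker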
NTR1 agonist = agonists of human NTR1, primary screen, imaging, U2OS cells, beta-arrestin-GFP, high content. Neurotensin receptor type 1 (Homo sapiens), P30989. activation, % at 20 µM. NTR1-U2OS beta-arrestin-GFP spot imaging, agonist mode. 330,000 tested, 0.17% active;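 active means activation at or above 40% of the spot to cytoplasm intensity ratio, with at least 20 cells analyzed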;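 further: 0% = DMSO without peptide and 100% = 100 nM NTR1 peptide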
TLR4 MyD88 comp = inhibitors of TLR4-MyD88 association in cells, primary screen, cell-based, HeLa CL3-4, BLA complementation, FRET ratio | HeLa CL3-4 TLR4/MyD88 BLA complementation | AID 861, 2007 | inhibition, % at 8.4 µM | 200,000 tested, 0.18% active; in the data active means inhibition above about 25%;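 further: 0% = vehicle and 100% = reference inhibitor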
A1 inh = caspase 3/7 activation in MEF A1-2A-BIM cells, primary screen, A1 inhibitor project, cell-based, luminescence, HTS; 330,000 tested, 0.066% active; caspase activation, % (test concentration not listed); Caspase-Glo 3/7 luminescence, 3 h; percent of clofoctol response, vehicle zero; AID 2462, 2010;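 active means over half of replicate activation scores above 10%, or exactly half above 10 with the replicate mean above 10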
TLR9-MyD88 block = inhibitors of TLR9-MyD88 association in cells, primary screen, cell-based, CHO, BLA complementation, fluorescence. Toll-like receptor 9 (Homo sapiens) + Myeloid differentiation primary response protein …. CCF4 FRET ratio. inhibition, % at 4.98 µM. 340,000 tested, 0.21% active. AID 504734, 2011;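 active means inhibition above the mean over all tested compounds plus 3 SD, cut at about 21% in these data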;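 further: 0% = DMSO only wells and 100% = clavulanate BLA inhibitor control wells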
Beta2AR agonist = beta2AR agonists driving receptor internalization, primary screen, cell-based, FAP fluorogen, flow cytometry. Am2.2-beta2AR cells. AID 504454, 2011. 340,000 tested, 0.43% active. response, % (concentration not given with the values). Beta-2 adrenergic receptor (Homo sapiens), P07550;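 active means response above a set limit, near 3 SD of response in nonfluorescent compounds, cut at about 42% in these data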
Target sequence (P07550 whole entry, looked up): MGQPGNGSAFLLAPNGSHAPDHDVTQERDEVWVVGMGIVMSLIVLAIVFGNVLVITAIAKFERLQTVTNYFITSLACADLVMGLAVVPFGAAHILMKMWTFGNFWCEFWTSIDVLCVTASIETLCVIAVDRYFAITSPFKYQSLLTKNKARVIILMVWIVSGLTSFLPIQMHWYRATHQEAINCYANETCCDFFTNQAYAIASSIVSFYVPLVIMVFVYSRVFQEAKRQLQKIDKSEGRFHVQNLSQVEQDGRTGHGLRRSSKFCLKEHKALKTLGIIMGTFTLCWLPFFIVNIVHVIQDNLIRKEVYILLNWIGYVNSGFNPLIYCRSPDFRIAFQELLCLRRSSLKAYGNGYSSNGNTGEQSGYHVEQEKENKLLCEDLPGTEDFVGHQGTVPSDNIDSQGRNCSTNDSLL
Beta2AR ag CP1 = beta2AR agonists via receptor internalization, confirmation, cell-based, FAP fluorogen, flow cytometry, single point, cherry pick 1; shares compounds with Beta2AR agonist; Am2.2-beta2AR cells, FAP surface receptor; active compounds read low; percent response (surface receptor), % at 10 µM; 1,100 tested, 25% active; AID 540358, 2011;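 active means surface receptor percent response at or below 58%, roughly 3 SD from nonfluorescent compounds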
FAP fluor counter = counter-screen for beta-2AR agonists: fluorescence in Am2.2 cells. shares compounds with Beta2AR agonist. FAP fluorogen flow cytometry, fluorescence counterscreen; active compounds read low. calls only at 10 µM. 1,100 tested, under 10 active. AID 588765;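 active means percent response below a set limit in fluorescence channel 1 and below 50% in channel 8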
The depositor's hits bear a star; i = inactive; . = no result given; ! = a repeat was not active.

SMILES | NOD2-RIPK2 inh | NTR1 agonist | TLR4 MyD88 comp | A1 inh | TLR9-MyD88 block | Beta2AR agonist | Beta2AR ag CP1 | FAP fluor counter
CCCN1C(=O)CC(=O)N=C1SCC(=O)Nc1ccccc1F | 3 | -2 | . | 1 | 2 | 3 | . | .
COc1cc(/C=C(/C#N)C(=O)Nc2cc(C(F)(F)F)ccc2Cl)ccc1OCC(=O)Nc1cccc(C(F)(F)F)c1 | -9 | . | . | . | 0 | 10 | . | .
CN(C)c1ccc(C(=O)/C=C/c2cccnc2)cc1 | 8 | 2 | . | 1 | -2 | 10 | . | .
CCc1ccc2c(c1)NC(=O)C2(C)Cc1ccc(F)cc1 (stereo not given) | -1 | . | . | . | . | . | . | .
CCCc1cc(Nc2cccc(OCC)c2)n2ncnc2n1 | -9 | 1 | 0 | 0 | -3 | 49* | 136 | i
COc1ccc(NC(=O)CS(=O)(=O)c2cn(CC(=O)N3CCCC3)c3ccccc23)c(OC)c1 | 0 | 0 | . | 0 | -10 | 0 | . | .
COc1ccc(OC)c(NC(=O)COC(=O)Cc2ccc(Br)cc2)c1 | 2 | 2 | -9 | -1 | -1 | -5 | . | .
COc1ccc(-c2nn(-c3ccccc3)cc2C(=O)N2c3ccc(C)cc3C3CN(C)CCC32)cc1 (stereo not given) | 2 | 1 | 5 | -1 | -20 | 70* | 90 | i
OC(CNCc1cccc(Cl)c1)c1ccccc1 (stereo not given) | 1 | -1 | 0 | 0 | -1 | -8 | 115 | i
COc1ccc(C2/C=C\CN(C(=O)c3ccccc3)CC(=O)N2Cc2cccc(F)c2)cc1 (stereo not given) | 6 | 2 | . | . | 3 | 4 | 101 | i
Cc1cnn(-c2nc(-c3ccccc3)cc(-c3ccccc3)n2)c1 | -7 | 15 | -15 | . | 4 | 42* | 16* | i
CCCC(=O)N1CCN(c2ccc(NC(=O)c3ccc([N+](=O)[O-])o3)cc2Cl)CC1 | 27* | . | -3 | . | 3 | 42* | 4.8* | i
COc1cccc(NC(=O)c2nc(SC)ncc2Cl)c1 | -6 | 6 | . | 0 | 0 | -4 | . | .
O=[N+]([O-])c1cc(S(=O)(=O)N2CCCCCC2)ccc1Cl | 17 | 2 | 23 | . | -1 | 48* | 90 | i
Cc1nc2ccc(-c3nc4cc(N)ccc4o3)cc2[nH]1 | -3 | -1 | 3 | -7 | -7 | 43* | 118 | i
Cc1ccc(C(=O)COC(=O)COc2ccccc2[N+](=O)[O-])s1 | -13 | 1 | . | 0 | -10 | -4 | . | .
O=C(CCCCCn1c(=O)[nH]c2ccsc2c1=O)NCc1ccc(F)cc1 | -6 | 1 | 7 | 0 | -1 | 109* | 1.5* | i
COc1cccc(NC(=O)NNC(=O)C(C)Oc2ccc3ccccc3c2)c1 (stereo not given) | -3 | 0 | . | 0 | 1 | -6 | . | .
CC(C)CNc1ncnc2c1sc1nc(N3CCOCC3)c3c(c12)CC(C)(C)OC3 | -2 | 7 | -11 | 0 | -1 | -7 | 142 | i
COc1ccc(-c2cc(C)no2)cc1S(=O)(=O)NCc1cccc(C)c1 | 4 | 1 | . | 1 | 4 | -4 | . | .
O=C(c1ccc(-c2nnc(Nc3ccccc3)c3ccccc23)cc1)N1C[C@H]2C[C@H](C1)c1cccc(=O)n1C2 | 6 | 1 | -6 | 0 | 6 | 7 | 79 | i
C=CCn1c(SCc2ccc(F)cc2)nnc1-c1sc2nc(C)cc(C)c2c1N | -10 | 1 | . | 4 | . | 109* | 28* | i
O=C(N/N=C/c1ccccc1)c1ccco1 | 8 | 0 | . | -4 | 7 | 0 | . | .
